Source: PubChem BioAssay (NCI)
Compounds without any hit were thinned out: in the full panel of roughly 83,000, 20% have a hit.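 Interpretation: 100, growth as untreated; towards 0, rising growth inhibition; 0, no net growth; 0 to -100, cell death. Compounds scoring below 10 were considered active.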 Activity calls are given as the source filed them.

How the values were obtained:
Experiment in all cases: NCI-60 one-dose screen, 48 h (100 = growth as untreated, 0 = no growth, -100 = all killed)
Details in all cases: 10 µM
NCI-H23 lung = tested on: NCI-H23 lung
NCI-H226 lung = tested on: NCI-H226 lung
NCI-H322M lung = tested on: NCI-H322M lung
NCI-H460 lung = tested on: NCI-H460 lung
HOP-92 NSCLC = tested on: HOP-92 NSCLC
NCI-H522 lung = tested on: NCI-H522 lung
A549/ATCC NSCLC = tested on: A549/ATCC NSCLC
786-0 renal = tested on: 786-0 renal
COLO 205 colon = tested on: COLO 205 colon
DU-145 prostate = tested on: DU-145 prostate
K-562 leukemia = tested on: K-562 leukemia
MALME-3M melanoma = tested on: MALME-3M melanoma
MDA-MB-231 breast = tested on: MDA-MB-231 breast
RXF 393 renal = tested on: RXF 393 renal
SF-268 CNS = tested on: SF-268 CNS
SF-295 CNS = tested on: SF-295 CNS
SF-539 CNS = tested on: SF-539 CNS
UACC-257 melanoma = tested on: UACC-257 melanoma
M14 melanoma = tested on: M14 melanoma

Measured: growth

Cc1ccc(CSc2nc(-c3ccc(F)cc3)c(C#N)c(=O)[nH]2)cc1
inactive: NCI-H23 lung 103% | NCI-H226 lung 99.1% | NCI-H322M lung 98.6% | NCI-H460 lung 109% | HOP-92 NSCLC 96.7% | NCI-H522 lung 87.1% | A549/ATCC NSCLC 89.8% | 786-0 renal 100% | COLO 205 colon 131% | DU-145 prostate 101% | K-562 leukemia 91.1% | MALME-3M melanoma 117% | MDA-MB-231 breast 104% | RXF 393 renal 95.1% | SF-268 CNS 101% | SF-295 CNS 95.6% | SF-539 CNS 101% | UACC-257 melanoma 102% | M14 melanoma 116%

COc1ccc2[nH]c(O)c(N=NC(=O)COc3ccc(NC(=O)Nc4ccc(Cl)c(Cl)c4)cc3)c2c1
active: NCI-H23 lung -80.4% | NCI-H226 lung -75.6% | HOP-92 NSCLC -47.4% | NCI-H522 lung -90% | A549/ATCC NSCLC -54.5% | 786-0 renal -33.2% | COLO 205 colon -49.3% | DU-145 prostate -60.3% | MALME-3M melanoma -79.6% | MDA-MB-231 breast -89.7% | RXF 393 renal -87.5% | SF-295 CNS -45.5% | SF-539 CNS -97.5% | M14 melanoma -42.2%
inactive: NCI-H322M lung 16.6% | NCI-H460 lung 15.5% | SF-268 CNS 64.1% | UACC-257 melanoma 11.3%

COC1=C[C@@]23CCC(=O)N2CCc2cc4c(cc2[C@H]3[C@H]1OC(=O)C(C)(C)O)OCO4
inactive: NCI-H23 lung 95.6% | NCI-H226 lung 93.2% | NCI-H322M lung 101% | NCI-H460 lung 115% | HOP-92 NSCLC 92% | NCI-H522 lung 95.6% | A549/ATCC NSCLC 102% | 786-0 renal 95.7% | COLO 205 colon 120% | DU-145 prostate 108% | K-562 leukemia 107% | MALME-3M melanoma 102% | MDA-MB-231 breast 94.9% | SF-268 CNS 104% | SF-295 CNS 95.8% | SF-539 CNS 93.6% | UACC-257 melanoma 104% | M14 melanoma 102%

COc1cccc(C(N)=Nc2ccc(OCCCCCCn3cncn3)cc2)c1
inactive: NCI-H322M lung 60.5%

NC(=Nc1ccc(OCCCCCCCCn2ccnn2)cc1)c1ccccc1
inactive: NCI-H322M lung 60.3%
